These results are taken from PubChem BioAssay.

The nature of experiment [1]: viability loss in pontine glioma line – cell-based, JHH-DIPG-1, MIPE4.0, CellTiter-Glo, qHTS, dose response (AID 1347062; cut-off not given, nearly all actives have AC50 up to about 27 µM;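 on AC50: cells exposed to compound for two days before readout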). As to conditions: JHH-DIPG-1 viability, CellTiter-Glo ATP luminescence.
Experiment [2] is described as follows: viability loss in pontine glioma line – cell-based, SU-DIPG-XIII, MIPE5.0, CellTiter-Glo, qHTS, dose response (AID 1347064; cut-off not given, nearly all actives have AC50 up to about 23 µM;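 on AC50: cells exposed to compound for 48 hours before the viability read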). As to conditions: CellTiter-Glo ATP luminescence. Background: ATP-based viability assays read luminescence as a measure of living cells.
The nature of experiment [3]: viability loss in pontine glioma line – cell-based, SU-DIPG-XXV, MIPE5.0, CellTiter-Glo, qHTS, dose response (AID 1347065).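 Further: cells exposed to compound for 48 hours before ATP readout.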 Conditions: CellTiter-Glo ATP luminescence.
Experiment [4] in a line: growth inhibition of DIPG cells – cell-based, MIPE4.0 library, CellTiter-Glo luminescence, qHTS (AID 1347066; cut-off not given, nearly all actives have AC50 up to about 30 µM;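 further: cells exposed to compound for 48 hours before readout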). As to conditions: SU-DIPG-VI viability, CellTiter-Glo ATP luminescence.
Experiment [5] is described as follows: JHH-DIPG-1 glioma cell viability, MIPE5.0 library, CellTiter-Glo luminescence, qHTS (AID 1347067).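 Further: cells exposed to compound for 48 hours before readout.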 As to conditions: JHH-DIPG-1 glioma viability, CellTiter-Glo ATP luminescence.
The nature of experiment [6]: compounds altering viability of human ES cells (AID 493140; call rule not given here;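 further: cells exposed to compounds for four days before counting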). Conditions: human embryonic stem cell survival screen; stronger effect = higher value.
Experiment [7] has as its target Mitogen-activated protein kinase 7 (Homo sapiens) (UniProt Q13164). Nature of the experiment: Gal4-ERK5 driven luciferase induction – cell-based, HTS, primary screen (AID 1508626;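 active means luciferase signal above three times the same-plate solvent-only control wells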;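 further: luciferase driven by Gal4-ERK5 fusion binding five Gal4 sites before minimal TATA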). Conditions: HeLa Gal4-ERK5 transactivation, 18 h, at 5 µM, stronger effect = higher value.
Experiment [8] can be described thus: compounds altering HSF1 focus formation in cells – imaging, Selleck Cancer Library (AID 1347162; in the data active means plate-normalised HSF1 focus index below about 0.46). As to conditions: human cells, HSF1 nuclear foci imaging, at 10 µM; SSMD: measured here: HSF1 foci SSMD mean; cell count: measured here: cell number; plate-normalised HSF1 focus index: stronger effect = lower value.
Experiment [9] is described as follows: compounds altering circadian rhythm period length – cell-based, LOPAC library, luminescence reporter (AID 2774; call rule not given here;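 further: values are relative to mean of DMSO wells on each plate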). Conditions: circadian reporter cells, at 7 µM, actives lie on both sides.
Experiment [10] relates to Hepatitis C virus NS3 helicase. The experiment in a line: blockers of NS3h binding to ssDNA – biochemical, fluorescence polarization, LOPAC1280 library, primary screen (AID 687035; in the data active means inhibition above about 37%). As to conditions: Purified HCV NS3 helicase, Cy5-dT15 ssDNA binding fluorescence polarization; stronger effect = higher value; concentration not given here.
Experiment [11] in a line: compounds altering Cy5-DNA-NS3h complex signal – biochemical, LOPAC1280, artefact control for HCV NS3 helicase inhibitor project (AID 687037; call rule not given here). Conditions: Cy5-DNA-NS3h complex fluorescence interference counterscreen. For orientation: Counterscreens check selectivity or assay interference.
Experiment [12] is described as follows: blockers of cellular phospholipid synthesis – cell-based, LOPAC library, screen 4, primary screen (AID 1347384; call rule not given here). Conditions: animal cells, phospholipid biosynthesis inhibition screen; at 10 µM.

Records with an inconclusive call do not appear. Active and inactive are the calls of the source. Unless noted, cut-off not given; nearly all actives show AC50 up to about 26 µM. Where a SMILES comes first, the peptide text is derived from it. [ ]: non-standard residue; d: D form. The star is where a group is joined. Sta = CC(C)C[C@H](N)[C@@H](O)CC(=O)O; Isovaleryl = CC(C)CC(=O)*

Chain of Mitogen-activated protein kinase 7 (Homo sapiens) (Q13164 whole entry, looked up, the tested form may be a part): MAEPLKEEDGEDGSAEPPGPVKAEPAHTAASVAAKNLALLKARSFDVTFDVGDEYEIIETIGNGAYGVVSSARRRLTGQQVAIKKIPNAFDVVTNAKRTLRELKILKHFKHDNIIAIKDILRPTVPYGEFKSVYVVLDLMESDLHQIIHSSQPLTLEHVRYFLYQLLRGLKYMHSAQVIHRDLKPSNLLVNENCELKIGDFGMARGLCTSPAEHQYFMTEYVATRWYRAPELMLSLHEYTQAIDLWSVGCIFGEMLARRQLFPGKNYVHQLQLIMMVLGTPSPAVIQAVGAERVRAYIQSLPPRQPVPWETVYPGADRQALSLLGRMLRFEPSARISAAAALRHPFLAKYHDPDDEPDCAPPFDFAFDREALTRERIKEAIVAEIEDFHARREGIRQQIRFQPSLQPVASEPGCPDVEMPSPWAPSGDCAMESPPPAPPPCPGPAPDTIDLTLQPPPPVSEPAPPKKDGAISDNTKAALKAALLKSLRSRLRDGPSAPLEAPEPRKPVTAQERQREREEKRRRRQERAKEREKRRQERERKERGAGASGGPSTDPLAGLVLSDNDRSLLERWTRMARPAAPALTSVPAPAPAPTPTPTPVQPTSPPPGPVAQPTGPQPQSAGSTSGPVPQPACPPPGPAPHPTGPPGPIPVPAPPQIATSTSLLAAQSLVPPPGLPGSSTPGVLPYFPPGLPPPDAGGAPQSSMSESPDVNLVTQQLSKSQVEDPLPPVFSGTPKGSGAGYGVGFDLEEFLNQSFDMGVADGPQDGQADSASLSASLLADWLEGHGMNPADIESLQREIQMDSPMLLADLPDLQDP

Broadly, the AC50 is the midpoint of the concentration-response curve, whichever way the signal moves. Take `C[C@@H](NCCCc1cccc(C(F)(F)F)c1)c1cccc2ccccc12`: the compound was classed as inactive in experiment [1] and in [4]. Further, the AC50 in [2] was 18.6 µM (active); in experiment [3], 14.8 µM (active); in experiment [5] it was 16.6 µM (active).

Consider `CS(=O)(=O)CCNCc1ccc(-c2ccc3ncnc(Nc4ccc(OCc5cccc(F)c5)c(Cl)c4)c3c2)o1`, for which the AC50 in [1] is 18.7 µM (active); in [2], 18.6 µM (active); in experiment [3], 13.2 µM (active); in [4], 16.6 µM (active); in [5] it was 20.9 µM (active).

Take `CSCC[C@H](NC(=O)[C@H](Cc1c[nH]c2ccccc12)NC(=O)CCNC(=O)OC(C)(C)C)C(=O)N[C@@H](CC(=O)O)C(=O)N[C@@H](Cc1ccccc1)C(N)=O`: the result in [1], in experiment [2], in experiment [3], in experiment [4] and in [5] was inactive.

In the case of `CC(C)OC(=O)C(C(=O)OC(C)C)=C1SC=CS1`, the outcome in experiment [1] was inactive.

`NS(=O)(=O)c1cc(Cl)c(Cl)c(S(N)(=O)=O)c1`: in [6], the survival was 2 (inactive). Moreover, the compound was classed as inactive in experiment [1], in experiment [3], in experiment [4] and in [5].

For the compound `O=C(O)C(=O)Nc1cccc(-c2nn[nH]n2)c1`, the call in [1], in experiment [3], in experiment [4] and in [5] was inactive.

As for `C[C@H]1C[C@H]2[C@@H]3CCC4=CC(=O)C=C[C@]4(C)[C@H]3C(=O)C[C@]2(C)[C@@]1(O)C(=O)CO`, the compound was classed as inactive in [1], in [3], in experiment [4] and in experiment [5].

`Cc1oc(=O)oc1CN1CCN(c2cc3c(cc2F)c(=O)c(C(=O)O)c2n3C(C)S2)CC1` (configuration not stated): the outcome in experiment [1], in experiment [2], in experiment [3], in [4] and in experiment [5] was inactive.

On to `CC(=O)[C@H]1CC[C@H]2[C@@H]3CC=C4C[C@@H](O)CC[C@]4(C)[C@H]3CC[C@]12C`, for which, in [6], the survival is 9.33 (inactive). Besides, the call in experiment [1], in [2], in experiment [4] and in experiment [5] was inactive. In [7], the luciferase signal is 44 AU (inactive).

With `CNC(=O)c1cc(Oc2ccc(NC(=O)Nc3ccc(Cl)c(C(F)(F)F)c3)cc2)ccn1`, the AC50 in [1] is 18.7 µM (active); in [3], 10.5 µM (active); in experiment [4] it was 20.9 µM (active); in experiment [5], 4.17 µM (active). The SSMD in experiment [8] is 0.678. Moreover, the cell count in experiment [8] turned out to be 6960. Also, the plate-normalised HSF1 focus index in [8] was 1.05 (inactive).

On to `CCOC(=O)[C@H](CCc1ccccc1)N[C@H]1CS[C@H](c2cccs2)CN(CC(=O)O)C1=O`, for which the AC50 in experiment [1] was 0.59 µM (active). Moreover, the call in experiment [2], in [3], in [4] and in [5] was inactive.

The inhibition is the change of the read-out against control, counted positive when it falls. For `CCCCCCCCCCCCCCCC(=O)NCCO`, in experiment [9], the period change was 0.19 h (inactive). Besides, in experiment [6], the survival is 109 (inactive). Further, the inhibition in [10] is -7% (inactive). Also, the fluorescence ratio (interference) in experiment [11] was 1 (inactive).

As to `CCN[C@H]1C[C@H](C)S(=O)(=O)c2sc(S(N)(=O)=O)cc21`, in [6], the survival was 14.7 (inactive). Further, the call in experiment [1], in experiment [2], in [3], in [4] and in [5] was inactive. For the same compound, the SSMD in experiment [8] was 2.68. The cell count in [8] is 6990. In experiment [8], the plate-normalised HSF1 focus index is 1.14 (inactive).

On to `CC(C)CC(=O)N[C@H](C(=O)N[C@H](C(=O)N[C@@H](CC(C)C)[C@@H](O)CC(=O)N[C@@H](C)C(=O)N[C@@H](CC(C)C)[C@@H](O)CC(=O)O)C(C)C)C(C)C` (Isovaleryl-VV[Sta]A[Sta]-OH), for which the compound was called inactive in experiment [1], in experiment [2], in experiment [3], in experiment [4] and in [5].

Consider `CNCCC(Oc1ccccc1OC)c1ccccc1` (configuration not stated), for which, in [9], the period change was -0.31 h (inactive). In [6], the survival is 0.917 (inactive). The inhibition in experiment [10] is -6% (inactive). The fluorescence ratio (interference) in experiment [11] was 0.9 (inactive). Also, the compound was called inactive in experiment [12].

As for `O=C(NOCC1CC1)c1ccc(F)c(F)c1Nc1ccc(I)cc1Cl`, the AC50 in experiment [1] is 16.6 µM (active); in experiment [2], 3.32 µM (active); in experiment [3], 2.35 µM (active); in [4] it was 10.5 µM (active); in experiment [5] it was 1.86 µM (active).

`CC(=O)SC[C@@H](C)C(=O)N1CCC[C@H]1C(=O)N[C@@H](Cc1ccccc1)C(=O)O`: the compound was classed as inactive in experiment [1], in experiment [4] and in [5].

`Nc1ccn(C[C@@H](CO)OCP(=O)(O)O)c(=O)n1`: the result in experiment [1], in experiment [2], in [3], in experiment [4] and in experiment [5] was inactive.

In the case of `CC(C)C[C@H](NC(=O)[C@H](Cc1ccccc1)NC(=O)c1cnccn1)B(O)O`, the AC50 in experiment [1] was 0.0209 µM (active); in experiment [3] it was 0.00662 µM (active); in experiment [4], 0.0264 µM (active); in [5], 0.0263 µM (active). For the same compound, in experiment [8], the SSMD amounted to 3.94. For the same compound, the cell count in [8] worked out at 7530. Further, the plate-normalised HSF1 focus index in experiment [8] was 1.14 (inactive).

On to `CC1(COc2ccc(CC3SC(=O)NC3=O)cc2)CCCCC1` (configuration not stated), for which the survival in [6] was 117 (inactive).

Consider `COC(=O)C1=C(C)NC(C)=C(C(=O)OCCCN2CCC(c3ccccc3)(c3ccccc3)CC2)C1c1cccc([N+](=O)[O-])c1` (configuration not stated), for which the call in [1] and in experiment [4] was inactive. Moreover, the AC50 is 13.2 µM (active) in experiment [2] and 8.33 µM (active) in experiment [3].

On to `CN1CCCN=C1/C=C/c1cccs1`, for which the survival in [6] is 25.8 (inactive). In addition, the compound was classed as inactive in experiment [3] and in experiment [5].

`CNC(=O)c1ccccc1Sc1ccc2c(/C=C/c3ccccn3)n[nH]c2c1`: in [2], the AC50 was 1.48 µM (active). The AC50 in experiment [3] is 1.18 µM (active). Also, in experiment [5], the AC50 is 5.25 µM (active). Further, in experiment [8], the SSMD was 5.16, the cell count was 7390 and the plate-normalised HSF1 focus index was 1.18 (inactive).

For the compound `Cc1ccccc1C(=O)Nc1ccc(C(=O)N2CCCC(O)c3cc(Cl)ccc32)c(C)c1` (configuration not stated), the result in [3], in experiment [4] and in experiment [5] was inactive.
